Laboratory results reported in PubChem BioAssay (NCI).
This is part of a sample that, as a whole, favours compounds with a hit. Of some 83,000 tested, about 20% had one in any assay.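 Negative percent growth values reflect cell death: -40 means 40% of the cells present at the start died, and -100 means all died.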 Unmarked numbers belong to inactive results. Calls of active or inactive are those of the source. The calls were made as follows: active = growth percent below 10; inactive = the rest.

How the values were obtained:
Assay in all cases: NCI-60 one-dose screen, 48 h (100 = growth as untreated, 0 = no growth, -100 = all killed)
SR leukemia = conditions: 10 µM
RPMI-8226 leukemia = conditions: 10 µM
OVCAR-8 ovarian = conditions: 10 µM
OVCAR-5 ovarian = conditions: 10 µM
OVCAR-4 ovarian = conditions: 10 µM
SK-OV-3 ovarian = conditions: 10 µM
IGROV1 ovarian = conditions: 10 µM
OVCAR-3 ovarian = conditions: 10 µM
HS 578T breast = conditions: 10 µM
NCI/ADR-RES ovarian = conditions: 10 µM
T-47D breast = conditions: 10 µM
BT-549 breast = conditions: 10 µM
MDA-MB-435 melanoma = conditions: 10 µM
SW-620 colon = conditions: 10 µM
MCF7 breast = conditions: 10 µM unless noted
HCT-116 colon = conditions: 10 µM
HCC-2998 colon = conditions: 10 µM
KM12 colon = conditions: 10 µM

SMILES | growth (SR leukemia) | growth (RPMI-8226 leukemia) | growth (OVCAR-8 ovarian) | growth (OVCAR-5 ovarian) | growth (OVCAR-4 ovarian) | growth (SK-OV-3 ovarian) | growth (IGROV1 ovarian) | growth (OVCAR-3 ovarian) | growth (HS 578T breast) | growth (NCI/ADR-RES ovarian) | growth (T-47D breast) | growth (BT-549 breast) | growth (MDA-MB-435 melanoma) | growth (SW-620 colon) | growth (MCF7 breast) | growth (HCT-116 colon) | growth (HCC-2998 colon) | growth (KM12 colon)
CCCOC(=O)C(O)c1ccccc1 (configuration not stated) | 107% | 118% | 114% | 94.9% | 119% | 107% | 117% | 106% | 104% | 109% | 104% | 103% | 111% | 102% | 98.3% | 97.8% | 110% | 101%
O=[N+]([O-])c1ccc(CO)cc1 | 99.5% | 112% | 109% | 105% | 104% | 93.7% | 112% | 113% | 98.9% | 107% | 88.3% | 105% | 90.3% | 102% | 91.1% | 101% | 96.1% | 105%
Nc1ccc(N)c([N+](=O)[O-])c1 | 115% | 98.8% | 111% | 104% | 112% | 113% | 113% | 106% | 105% | 107% | 91.3% | 96.9% | 109% | 97.7% | 101% | 99.6% | 106% | 104%
O=C(O)CSCSCC(=O)O | 97.1% | 97.3% | 101% | 101% | 99.6% | 93.6% | 107% | 104% | 114% | 109% | 95.4% | 101% | 99.6% | 105% | 99.6% | 106% | 109% | 109%
Oc1ccc(N=Nc2ccc(Br)cc2)c(O)c1 | -8.8% (active) | -37.3% (active) | 24.1% | 80.7% | 33.7% | 25.7% | -15.3% (active) | -65.2% (active) | 10.4% | -55.4% (active) | 28% | 46.1% | -49% (active) | 18.8% | 15.6% | 18.1% | 33.6% | 8.35% (active)
Cc1cc(N)ccc1-c1ccc(N)cc1C | 95.2% | 108% | 90.7% | 98.4% | 108% | 96.4% | 104% | 99.8% | 90.4% | 92.5% | 98.1% | 92.3% | 102% | 101% | 104% | 105% | 88.4% | 99.7%
CCN(CC)CCCC(C)Nc1ccnc(/C=C/c2ccc(Cl)cc2)c1 (configuration not stated) | -19% (active) | -26.3% (active) | 14.8% | 47.1% | 15.4% | 72.8% | 41.2% | 26.5% | 47.1% | 56.1% | -4.4% (active) | 29.1% | -53.4% (active) | -53.2% (active) | -26.6% (active) | -10.5% (active) | -23.6% (active) | 25.3%
COc1ccc(-c2cc3c(nn2)-c2ccccc2C3=O)cc1 | -21.8% (active) | 27.2% | -9.96% (active) | 83.7% | -26.1% (active) | 102% | 61.6% | -49.3% (active) | 103% | 60.9% | 77.5% | 89.7% | 10.4% | 4.15% (active) | 16.2% | 32% | 34.5% | 37.1%
CC(C)(N)COS(=O)(=O)O | 103% | 102% | 102% | 107% | 105% | 96.5% | 108% | 104% | 99.8% | 114% | 108% | 100% | 94.6% | 101% | 95.5% | 95.4% | 112% | 99.1%
O=c1cc(-c2ccccc2)nc2cc(-c3ccco3)[nH]n12 | 13.1% | 71.6% | 101% | 116% | 91.5% | 90.3% | 70.5% | 93.7% | 89.2% | 98.9% | 65.4% | 98.3% | 41.8% | 81.7% | 28% | 90.3% | 91.7% | 69.5%
CCOC(=O)C1=C(Nc2ccc(Br)cc2)C(=O)N(CC)C1 | 97.7% | 99.7% | 95.7% | 91% | 93.7% | 102% | 93.1% | 110% | 97.4% | 93.3% | 107% | 86.9% | 101% | 100% | 105% | 95.9% | 101% | 101%
CC(=O)c1ccc(C)c(N)c1 | 106% | 101% | 96.4% | 102% | 111% | 98.6% | 95.8% | 108% | 96.9% | 91.2% | 99.8% | 94.7% | 114% | 101% | 97.1% | 94.2% | 108% | 97%
O=C1C[C@H](c2ccccc2)[C@H](c2ccccc2)C1 | 99.2% | 83.2% | 109% | 95.8% | 105% | 102% | 112% | 118% | 112% | 106% | 99.1% | 93.7% | 108% | 109% | 99.1% | 99.1% | 104% | 115%
CCOC(=O)c1ccc(Nc2sc(C(=O)c3cccc([N+](=O)[O-])c3)c(N)c2C#N)cc1 | -28.3% (active) | -3.9% (active) | 35.7% | 38.1% | 33.1% | 27.6% | -6.69% (active) | -44.8% (active) | 15.5% | 26.8% | 48% | 52.9% | -2.02% (active) | 5.69% (active) | 7.42% (active) | 0.851% (active) | 45.8% | 17.5%
CN(C)c1ccc(C(c2ccc(O)cc2)c2ccc(N(C)C)cc2)cc1 | 67.5% | 80.1% | 94.1% | 98.6% | 94.9% | 104% | 106% | 92.5% | 91.8% | 93.9% | 59.8% | 103% | 41.8% | 96.5% | 78.6% | 93.9% | 117% | 89.5%
COC(=O)Nc1cccc(Cl)c1OC | 101% | 99.3% | 106% | 92.6% | 111% | 116% | 110% | 111% | 95.4% | 110% | 104% | 111% | 101% | 71.7% | 104% | 107% | 104% | 111%
O=C(NN=C1CCCCC1)C(=O)NN=C1CCCCC1 | 83.7% | 99.6% | 100% | 105% | 115% | 101% | 127% | 123% | 115% | 114% | 99.7% | 100% | 117% | 117% | 92.5% | 106% | 113% | 105%
CC1(O)CCCCC1O (configuration not stated) | 103% | 98.6% | 105% | 103% | 107% | 101% | 90.9% | 120% | 102% | 105% | 98.4% | 94% | 117% | 104% | 106% | 101% | 104% | 115%
CC(C)C(C#N)(C(C)C)C(C)C | 89.8% | 96.5% | 109% | 108% | 109% | 109% | 103% | 107% | 106% | 104% | 104% | 102% | 96.3% | 101% | 97.7% | 103% | 110% | 103%
